# Results taken from publication PMC7862700, “An all-to-all approach to the identification of sequence-specific readers for epigenetic DNA modifications on cytosine”.
# What was measured:
# Assay in all cases: DAPPL (digital affinity profiling via proximity ligation, sequencing); 10 mM Tris-HCl pH 7.5, 50 mM NaCl, 1 mM DTT, 4% glycerol, room temperature, 30 min; GST-TFs on glutathione beads, 16-mer random dsDNA library, 0.1% formaldehyde crosslink after washing; high values mean tight binding
# FEV = molecular target: T1, FEV (Homo sapiens, UniProt Q99581 1-238); settings: protein: recombinant; tags: N-terminal GST; dsDNA, one strand shown
# T1 sequence: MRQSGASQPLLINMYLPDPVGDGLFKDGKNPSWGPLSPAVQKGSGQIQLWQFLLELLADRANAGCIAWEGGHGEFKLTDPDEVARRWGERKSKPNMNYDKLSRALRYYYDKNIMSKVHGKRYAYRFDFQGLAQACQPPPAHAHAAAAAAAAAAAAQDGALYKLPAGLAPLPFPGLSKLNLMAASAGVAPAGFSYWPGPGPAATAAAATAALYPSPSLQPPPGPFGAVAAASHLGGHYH
# Summary of the method: (§1)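 Beads coated with glutathione captured GST-fused human transcription factors that had been expressed in yeast, and the factors were then given DNA barcodes and pooled with a tag-only sample. The pools were incubated with 200 nmole of a random double-stranded 16-mer DNA library in Tris/NaCl/DTT/glycerol buffer for 30 min at room temperature, washed, crosslinked with 0.1% formaldehyde and proximity-ligated with BsaI/T4 ligase at 37 °C for 1 h. PCR amplification and Illumina NextSeq500 sequencing came last. Binding signal is each hexamer's read frequency for a factor divided by its frequency for the tag-only sample.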
# ETV5 = ETV5 (Homo sapiens, UniProt P41161 1-510); settings: protein: recombinant; tags: N-terminal GST; dsDNA, one strand shown
# Summary of the method: as §1
# HSF1 = HSF1 (Homo sapiens, UniProt Q00613 1-529); settings: protein: recombinant; tags: N-terminal GST; chain copies: 3; dsDNA, one strand shown
# Summary of the method: as §1
# SPIC = molecular target: T2, SPIC (Homo sapiens, UniProt Q8N5J4 1-248); settings: protein: recombinant; tags: N-terminal GST; dsDNA, one strand shown
# T2 sequence: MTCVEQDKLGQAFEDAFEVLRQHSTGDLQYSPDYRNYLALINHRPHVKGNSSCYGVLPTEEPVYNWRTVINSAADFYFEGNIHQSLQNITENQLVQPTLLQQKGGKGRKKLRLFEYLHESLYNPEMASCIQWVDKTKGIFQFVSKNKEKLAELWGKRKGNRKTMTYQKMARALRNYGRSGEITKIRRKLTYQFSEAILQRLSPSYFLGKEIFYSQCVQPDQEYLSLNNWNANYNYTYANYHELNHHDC
# Summary of the method: as §1
# ELF4 = ELF4 (Homo sapiens, UniProt Q99607 1-663); settings: protein: recombinant; tags: N-terminal GST; dsDNA, one strand shown
# Summary of the method: as §1
# ELK4 = molecular target: T3, ELK4 (Homo sapiens, UniProt P28324-2 1-405); settings: protein: recombinant; tags: N-terminal GST; dsDNA, one strand shown
# T3 sequence: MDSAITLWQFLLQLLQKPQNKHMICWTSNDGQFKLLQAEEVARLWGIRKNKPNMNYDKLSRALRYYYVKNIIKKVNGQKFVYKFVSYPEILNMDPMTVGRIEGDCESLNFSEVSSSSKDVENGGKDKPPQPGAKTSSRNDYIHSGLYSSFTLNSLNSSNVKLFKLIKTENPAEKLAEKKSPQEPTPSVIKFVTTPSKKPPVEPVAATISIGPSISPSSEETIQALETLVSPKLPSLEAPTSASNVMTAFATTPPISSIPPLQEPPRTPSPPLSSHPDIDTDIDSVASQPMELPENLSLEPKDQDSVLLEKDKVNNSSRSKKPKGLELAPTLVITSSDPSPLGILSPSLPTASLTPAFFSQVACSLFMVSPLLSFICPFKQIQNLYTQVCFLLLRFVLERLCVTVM
# Summary of the method: as §1
# ETV2 = molecular target: T4, ETV2 (Homo sapiens, UniProt O00321 1-342); settings: protein: recombinant; tags: N-terminal GST; dsDNA, one strand shown
# T4 sequence: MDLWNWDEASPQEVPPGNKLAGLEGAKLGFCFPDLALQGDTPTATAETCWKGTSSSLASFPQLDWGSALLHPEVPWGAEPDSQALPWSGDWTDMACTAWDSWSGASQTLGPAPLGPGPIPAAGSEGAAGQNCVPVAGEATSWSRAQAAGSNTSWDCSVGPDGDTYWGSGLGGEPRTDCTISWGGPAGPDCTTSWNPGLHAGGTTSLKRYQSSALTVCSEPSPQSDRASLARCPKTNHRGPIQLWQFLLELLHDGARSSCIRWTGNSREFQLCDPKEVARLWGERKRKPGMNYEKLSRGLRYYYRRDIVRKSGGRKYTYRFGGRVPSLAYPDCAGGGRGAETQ
# Summary of the method: as §1
# ELF3 = molecular target: T5, ELF3 (Homo sapiens, UniProt P78545 1-371); settings: protein: recombinant; tags: N-terminal GST; dsDNA, one strand shown
# T5 sequence: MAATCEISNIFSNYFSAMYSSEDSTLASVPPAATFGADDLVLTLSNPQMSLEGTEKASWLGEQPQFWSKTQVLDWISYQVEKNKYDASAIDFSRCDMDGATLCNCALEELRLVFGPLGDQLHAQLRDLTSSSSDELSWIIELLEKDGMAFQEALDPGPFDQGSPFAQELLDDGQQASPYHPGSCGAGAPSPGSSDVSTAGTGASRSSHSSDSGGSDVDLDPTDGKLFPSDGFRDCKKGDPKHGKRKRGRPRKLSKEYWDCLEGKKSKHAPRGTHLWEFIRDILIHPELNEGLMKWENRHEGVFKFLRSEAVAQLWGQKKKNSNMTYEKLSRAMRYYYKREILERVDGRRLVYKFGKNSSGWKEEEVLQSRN
# Summary of the method: as §1
# CRX = CRX (Homo sapiens, UniProt O43186 1-299); settings: protein: recombinant; tags: N-terminal GST; dsDNA, one strand shown
# Summary of the method: as §1
# ETV1 = ETV1 (Homo sapiens, UniProt P50549 1-477); settings: protein: recombinant; tags: N-terminal GST; dsDNA, one strand shown
# Summary of the method: as §1
# ERF = molecular target: T6, ERF (Homo sapiens, UniProt P50548 1-548); settings: protein: recombinant; tags: N-terminal GST; dsDNA, one strand shown
# T6 sequence: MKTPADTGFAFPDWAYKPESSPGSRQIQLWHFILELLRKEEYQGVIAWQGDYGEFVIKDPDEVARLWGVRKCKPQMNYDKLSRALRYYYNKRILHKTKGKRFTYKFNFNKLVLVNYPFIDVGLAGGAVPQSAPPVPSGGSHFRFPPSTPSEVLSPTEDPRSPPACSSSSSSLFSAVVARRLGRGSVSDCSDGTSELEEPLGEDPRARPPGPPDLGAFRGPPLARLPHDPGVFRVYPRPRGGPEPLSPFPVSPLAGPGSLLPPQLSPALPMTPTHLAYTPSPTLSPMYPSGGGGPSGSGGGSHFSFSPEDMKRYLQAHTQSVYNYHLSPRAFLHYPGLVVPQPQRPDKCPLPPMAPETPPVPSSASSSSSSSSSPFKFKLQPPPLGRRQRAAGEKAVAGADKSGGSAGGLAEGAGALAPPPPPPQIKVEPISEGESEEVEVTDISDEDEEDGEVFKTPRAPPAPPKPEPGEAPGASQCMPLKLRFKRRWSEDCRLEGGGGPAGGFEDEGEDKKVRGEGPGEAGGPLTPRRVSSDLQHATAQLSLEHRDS
# Summary of the method: as §1
# ETV3L = molecular target: T7, ETV3L (Homo sapiens, UniProt Q6ZN32 1-361); settings: protein: recombinant; tags: N-terminal GST; dsDNA, one strand shown
# T7 sequence: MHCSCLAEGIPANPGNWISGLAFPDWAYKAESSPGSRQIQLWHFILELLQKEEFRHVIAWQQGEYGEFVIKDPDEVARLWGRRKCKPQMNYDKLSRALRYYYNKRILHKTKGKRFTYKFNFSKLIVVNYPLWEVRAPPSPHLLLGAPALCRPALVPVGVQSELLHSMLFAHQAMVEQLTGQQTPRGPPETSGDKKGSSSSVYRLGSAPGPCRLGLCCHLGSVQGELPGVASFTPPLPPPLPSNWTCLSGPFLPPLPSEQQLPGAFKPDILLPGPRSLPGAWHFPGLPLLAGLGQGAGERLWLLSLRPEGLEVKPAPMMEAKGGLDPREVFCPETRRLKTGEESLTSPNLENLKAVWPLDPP
# Summary of the method: as §1
# ETS2 = molecular target: T8, ETS2 (Homo sapiens, UniProt P15036 1-469); settings: protein: recombinant; tags: N-terminal GST; dsDNA, one strand shown
# T8 sequence: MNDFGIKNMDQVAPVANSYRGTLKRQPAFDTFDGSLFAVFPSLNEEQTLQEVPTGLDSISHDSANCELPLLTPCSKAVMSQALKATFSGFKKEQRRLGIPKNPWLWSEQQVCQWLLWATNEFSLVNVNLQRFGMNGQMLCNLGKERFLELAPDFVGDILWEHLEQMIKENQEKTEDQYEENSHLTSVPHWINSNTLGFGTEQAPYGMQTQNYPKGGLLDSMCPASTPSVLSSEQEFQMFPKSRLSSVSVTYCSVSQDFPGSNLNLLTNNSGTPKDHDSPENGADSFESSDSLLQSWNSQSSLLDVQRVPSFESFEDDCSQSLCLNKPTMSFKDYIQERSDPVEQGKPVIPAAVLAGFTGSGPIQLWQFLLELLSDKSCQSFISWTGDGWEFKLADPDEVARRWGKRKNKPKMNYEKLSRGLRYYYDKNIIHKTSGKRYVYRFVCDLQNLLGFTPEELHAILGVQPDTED
# Summary of the method: as §1
# SPDEF = molecular target: T9, SPDEF (Homo sapiens, UniProt O95238 1-335); settings: protein: recombinant; tags: N-terminal GST; dsDNA, one strand shown
# T9 sequence: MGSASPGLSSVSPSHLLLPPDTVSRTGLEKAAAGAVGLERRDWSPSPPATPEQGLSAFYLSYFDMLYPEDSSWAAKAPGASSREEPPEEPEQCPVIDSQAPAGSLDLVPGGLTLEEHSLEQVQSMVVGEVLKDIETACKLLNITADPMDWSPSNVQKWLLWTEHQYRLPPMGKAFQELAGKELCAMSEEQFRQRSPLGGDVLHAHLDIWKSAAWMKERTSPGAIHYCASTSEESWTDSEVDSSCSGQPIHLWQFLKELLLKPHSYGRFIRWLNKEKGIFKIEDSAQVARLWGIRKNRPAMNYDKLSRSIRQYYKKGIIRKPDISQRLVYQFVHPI
# Summary of the method: as §1
# ETV7 = molecular target: T10, ETV7 (Homo sapiens, UniProt Q9Y603 1-341); settings: protein: recombinant; tags: N-terminal GST; dsDNA, one strand shown
# T10 sequence: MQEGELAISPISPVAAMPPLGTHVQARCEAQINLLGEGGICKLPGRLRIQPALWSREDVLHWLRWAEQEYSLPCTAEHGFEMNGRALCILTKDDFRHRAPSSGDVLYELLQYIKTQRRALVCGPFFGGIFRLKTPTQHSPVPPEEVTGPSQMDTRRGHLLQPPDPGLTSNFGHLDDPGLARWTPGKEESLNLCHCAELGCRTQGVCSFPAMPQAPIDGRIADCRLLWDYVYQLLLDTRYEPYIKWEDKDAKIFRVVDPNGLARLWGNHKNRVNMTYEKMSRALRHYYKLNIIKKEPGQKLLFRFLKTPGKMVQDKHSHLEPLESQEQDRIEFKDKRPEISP
# Summary of the method: as §1
# ELF5 = molecular target: T11, ELF5 (Homo sapiens, UniProt Q9UKW6-2 1-255); settings: protein: recombinant; tags: N-terminal GST; dsDNA, one strand shown
# T11 sequence: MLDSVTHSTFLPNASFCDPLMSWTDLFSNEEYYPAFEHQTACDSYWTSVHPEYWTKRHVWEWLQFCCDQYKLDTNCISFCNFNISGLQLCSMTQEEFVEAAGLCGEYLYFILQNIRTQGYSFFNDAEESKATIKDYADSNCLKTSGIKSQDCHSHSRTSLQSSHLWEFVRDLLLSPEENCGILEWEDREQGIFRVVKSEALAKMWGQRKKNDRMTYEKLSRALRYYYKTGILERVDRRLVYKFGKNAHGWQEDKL
# Summary of the method: as §1
# ETV3 = molecular target: T12, ETV3 (Homo sapiens, UniProt P41162-2 1-143); settings: protein: recombinant; tags: N-terminal GST; dsDNA, one strand shown
# T12 sequence: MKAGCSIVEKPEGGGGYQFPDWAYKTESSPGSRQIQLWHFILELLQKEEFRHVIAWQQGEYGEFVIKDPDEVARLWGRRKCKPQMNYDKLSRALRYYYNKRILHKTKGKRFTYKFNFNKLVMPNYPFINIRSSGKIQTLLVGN
# Summary of the method: as §1
# ETV6 = ETV6 (Homo sapiens, UniProt P41212 1-452); settings: protein: recombinant; tags: N-terminal GST; dsDNA, one strand shown
# Summary of the method: as §1
# CRX, sequence (O43186 whole entry): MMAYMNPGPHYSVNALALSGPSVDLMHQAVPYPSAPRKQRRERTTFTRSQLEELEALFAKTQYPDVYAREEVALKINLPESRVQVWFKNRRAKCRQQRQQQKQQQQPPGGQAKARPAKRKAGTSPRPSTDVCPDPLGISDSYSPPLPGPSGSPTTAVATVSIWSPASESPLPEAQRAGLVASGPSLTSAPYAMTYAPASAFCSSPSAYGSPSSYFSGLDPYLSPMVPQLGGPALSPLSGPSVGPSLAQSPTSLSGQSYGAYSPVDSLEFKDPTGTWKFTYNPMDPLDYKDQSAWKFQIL
# ETV1, sequence (P50549 whole entry): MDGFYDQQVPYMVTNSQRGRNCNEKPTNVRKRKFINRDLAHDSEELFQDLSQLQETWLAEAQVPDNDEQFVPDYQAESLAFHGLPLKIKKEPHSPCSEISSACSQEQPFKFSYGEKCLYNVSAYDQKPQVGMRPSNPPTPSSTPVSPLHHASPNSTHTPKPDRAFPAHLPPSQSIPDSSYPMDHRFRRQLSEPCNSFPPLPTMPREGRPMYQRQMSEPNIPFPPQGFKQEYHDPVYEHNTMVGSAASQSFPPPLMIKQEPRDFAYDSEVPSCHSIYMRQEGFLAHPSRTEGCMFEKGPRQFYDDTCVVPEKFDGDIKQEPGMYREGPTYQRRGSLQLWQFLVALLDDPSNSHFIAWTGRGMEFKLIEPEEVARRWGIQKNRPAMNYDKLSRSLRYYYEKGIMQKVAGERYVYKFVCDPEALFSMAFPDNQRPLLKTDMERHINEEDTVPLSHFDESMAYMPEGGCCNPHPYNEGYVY
# HSF1, sequence (Q00613 whole entry): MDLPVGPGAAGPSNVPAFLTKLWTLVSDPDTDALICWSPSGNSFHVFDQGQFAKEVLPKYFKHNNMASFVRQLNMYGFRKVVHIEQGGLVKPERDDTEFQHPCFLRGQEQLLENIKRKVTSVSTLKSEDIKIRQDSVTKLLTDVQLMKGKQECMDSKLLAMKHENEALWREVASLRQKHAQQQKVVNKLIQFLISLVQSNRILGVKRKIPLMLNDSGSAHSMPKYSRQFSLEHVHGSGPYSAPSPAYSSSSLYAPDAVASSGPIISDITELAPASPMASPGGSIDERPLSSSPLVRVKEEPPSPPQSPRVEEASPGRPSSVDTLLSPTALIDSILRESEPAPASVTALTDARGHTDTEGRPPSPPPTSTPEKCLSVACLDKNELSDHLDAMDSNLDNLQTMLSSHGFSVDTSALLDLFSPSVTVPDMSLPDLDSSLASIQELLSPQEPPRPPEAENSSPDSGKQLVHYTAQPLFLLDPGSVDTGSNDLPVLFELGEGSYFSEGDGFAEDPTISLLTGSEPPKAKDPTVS
# ELF4, sequence (Q99607 whole entry): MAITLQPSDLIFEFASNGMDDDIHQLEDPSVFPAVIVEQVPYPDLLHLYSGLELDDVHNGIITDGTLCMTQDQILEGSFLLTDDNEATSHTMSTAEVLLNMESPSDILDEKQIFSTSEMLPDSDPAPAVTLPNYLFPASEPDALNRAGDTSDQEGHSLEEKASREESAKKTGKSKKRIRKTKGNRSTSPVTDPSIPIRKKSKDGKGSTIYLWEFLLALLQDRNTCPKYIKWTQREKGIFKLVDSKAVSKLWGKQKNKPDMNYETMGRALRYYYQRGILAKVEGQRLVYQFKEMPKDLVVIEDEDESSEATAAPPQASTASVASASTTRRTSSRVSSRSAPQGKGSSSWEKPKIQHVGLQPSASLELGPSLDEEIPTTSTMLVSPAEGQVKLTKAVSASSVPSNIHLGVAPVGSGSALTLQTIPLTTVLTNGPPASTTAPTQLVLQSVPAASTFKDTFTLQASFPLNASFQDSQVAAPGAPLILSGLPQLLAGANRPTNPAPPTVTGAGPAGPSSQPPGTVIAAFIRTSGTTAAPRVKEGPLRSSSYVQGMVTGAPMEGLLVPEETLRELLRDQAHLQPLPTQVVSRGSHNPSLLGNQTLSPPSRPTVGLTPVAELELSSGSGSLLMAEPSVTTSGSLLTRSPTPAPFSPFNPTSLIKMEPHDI
# ETV5, sequence (P41161 whole entry): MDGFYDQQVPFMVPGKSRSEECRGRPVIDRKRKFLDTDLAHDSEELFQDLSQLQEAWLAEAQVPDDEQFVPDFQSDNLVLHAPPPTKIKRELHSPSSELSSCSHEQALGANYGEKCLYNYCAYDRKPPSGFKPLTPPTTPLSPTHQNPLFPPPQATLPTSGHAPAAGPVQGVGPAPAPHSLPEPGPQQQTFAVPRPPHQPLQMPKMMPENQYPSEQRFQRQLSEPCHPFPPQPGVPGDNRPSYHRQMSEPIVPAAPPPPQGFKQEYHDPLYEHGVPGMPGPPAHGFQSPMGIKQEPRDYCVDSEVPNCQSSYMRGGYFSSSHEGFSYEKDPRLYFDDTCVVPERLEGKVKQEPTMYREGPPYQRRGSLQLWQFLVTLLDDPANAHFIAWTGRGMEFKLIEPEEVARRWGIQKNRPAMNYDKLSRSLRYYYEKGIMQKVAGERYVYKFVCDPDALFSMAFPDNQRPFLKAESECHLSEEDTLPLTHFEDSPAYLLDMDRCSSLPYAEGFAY
# ETV6, sequence (P41212 whole entry): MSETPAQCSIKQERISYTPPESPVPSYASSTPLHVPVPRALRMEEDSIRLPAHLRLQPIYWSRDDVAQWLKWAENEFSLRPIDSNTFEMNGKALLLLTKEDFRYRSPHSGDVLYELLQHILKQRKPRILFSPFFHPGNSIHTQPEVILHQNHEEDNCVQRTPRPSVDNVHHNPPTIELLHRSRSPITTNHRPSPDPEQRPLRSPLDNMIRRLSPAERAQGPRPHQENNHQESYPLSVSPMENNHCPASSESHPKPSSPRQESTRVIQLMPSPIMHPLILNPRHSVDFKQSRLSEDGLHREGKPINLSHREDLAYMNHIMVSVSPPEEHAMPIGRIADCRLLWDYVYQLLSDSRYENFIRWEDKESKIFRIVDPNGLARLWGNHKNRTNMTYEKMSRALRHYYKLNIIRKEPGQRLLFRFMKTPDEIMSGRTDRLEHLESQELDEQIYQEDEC
sequence,measurement,setting,value
ATCTAG,binding signal,FEV,"1.04 fold enrichment (6-mer frequency, TF over GST control)"
same,binding signal,ETV5,"1 fold enrichment (6-mer frequency, TF over GST control)"
same,binding signal,HSF1,"2.66 fold enrichment (6-mer frequency, TF over GST control)"
same,binding signal,SPIC,"1.19 fold enrichment (6-mer frequency, TF over GST control)"
same,binding signal,ELF4,"1.09 fold enrichment (6-mer frequency, TF over GST control)"
same,binding signal,ELK4,"1.27 fold enrichment (6-mer frequency, TF over GST control)"
same,binding signal,ETV2,"1.06 fold enrichment (6-mer frequency, TF over GST control)"
same,binding signal,ELF3,"1.24 fold enrichment (6-mer frequency, TF over GST control)"
same,binding signal,CRX,"1.7 fold enrichment (6-mer frequency, TF over GST control)"
same,binding signal,ETV1,"1.03 fold enrichment (6-mer frequency, TF over GST control)"
same,binding signal,ERF,"1.18 fold enrichment (6-mer frequency, TF over GST control)"
same,binding signal,ETV3L,"1.08 fold enrichment (6-mer frequency, TF over GST control)"
same,binding signal,ETS2,"1.11 fold enrichment (6-mer frequency, TF over GST control)"
same,binding signal,SPDEF,"1.03 fold enrichment (6-mer frequency, TF over GST control)"
same,binding signal,ETV7,"1.19 fold enrichment (6-mer frequency, TF over GST control)"
same,binding signal,ELF5,"1.1 fold enrichment (6-mer frequency, TF over GST control)"
same,binding signal,ETV3,"1.07 fold enrichment (6-mer frequency, TF over GST control)"
same,binding signal,ETV6,"1.05 fold enrichment (6-mer frequency, TF over GST control)"
